Results on 40 compounds are retold here after PubChem BioAssay (NCI).

This is part of a sample that, as a whole, favours compounds with a hit. Of some 83,000 tested, about 20% had one in any assay.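 Assay: single dose, 48 h. Readout: percent growth (0 = no net growth; negative = cell death). Active: <10.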 Calls of active or inactive are those of the source.

The assay has as its system HL-60(TB) leukemia. The assay is described as follows: NCI-60 one-dose screen, 48 h (100 = growth as untreated, 0 = no growth, -100 = all killed). The note with it: 10 µM unless noted.
Consider `CN=S(=O)(NC(=O)c1ccc(Cl)cc1Cl)c1ccc(Br)s1` (stereo not given), for which the growth was 108% (inactive).

Regarding `CS(=O)(=O)Nc1ccc(Nc2c3ccccc3nc3cc(N)ccc23)cc1`, the growth is 5.48% (active). For `CCOC(=O)C1=C(c2ccccc2)N=c2s/c(=C/c3ccc(Br)cc3)c(=O)n2C1c1ccc(O)cc1` (stereo not given), the growth was 94.9% (inactive). Next, `CCO/C=N/NC(=O)c1ccncc1`: 102% (inactive). Next, `Cc1cc(C)c(O)c(CNCCCCCCNCc2cc(C)cc(C)c2O)c1`: -43% (active).

On to `Clc1ncn[nH]1`, for which the growth was 103% (inactive). For the compound `CCOC(=O)/C(C#N)=C(/CC)OCC`, the growth is 95% (inactive). Next, `NC(=O)c1cccc([C@@H]2O[C@H](CO)[C@@H](O)[C@H]2O)c1`: 39.5% (inactive); `c1ccc2c(c1)CCCc1nnc3nc4ccccc4n3c1-2`: 34.2% (inactive); `CN1C(=O)N(C)C2C1NN=c1s/c(=C\c3ccsc3)c(=O)n12` (stereo not given): 5.85% (active). As for `Cc1cc2c(cc1C)Nc1sc(NC(=O)CN3CCN(C)CC3)nc1C(=O)N2`, the figure is 83.3% (inactive).

`Cn1ccc(=O)nc1`: the growth is 105% (inactive).

With `CC(=O)Oc1c(Cl)cccc1-c1ccccc1`, the growth is 99.6% (inactive). Next, `CC(=O)CC(C)(C)c1ccc(Cl)cc1`: 69.9% (inactive); `O=[n+]1ccn([O-])c2ccccc21`: 118% (inactive). On to `Cc1ccnc(NC(c2ccccc2)c2ccc3cccnc3c2O)c1` (stereo not given), for which the growth is -2.23% (active).

Consider `CC(C)=C[C@@H]1c2c(c3ccccc3n(C)c2=O)O[C@H]2c3c(c4ccccc4n(C)c3=O)OC(C)(C)[C@@H]12`, for which the growth was 20.4% (inactive). Next, `c1ccc2c(Nc3cccc4ccccc34)cccc2c1`: 18.9% (inactive). Next, `COc1cccc(NC(=O)c2sc3nc(C)c(C(=O)c4ccccc4)cc3c2N)c1`: 93.5% (inactive); `O=C1C=C(OCC=C(C(F)(F)F)C(F)(F)F)c2ccccc2C1=O`: -30% (active). As for `NC1=C(Cl)C(=O)c2ccc(S(N)(=O)=O)cc2C1=O`, the growth was 3.12% (active). Consider `CSc1ccc(-c2cc(-c3ccc(NC(=O)CCCN4CCCC4)cc3)nc(-c3ccc(NC(=O)CCCN4CCCC4)cc3)c2)cc1`, for which the growth was 60.8% (inactive). In the case of `COc1ccccc1/C=C(/C(=O)c1ccccc1)c1ccccc1`, the growth is 71.8% (inactive). With `FC(F)(F)c1ccc2nc(-c3nc(-c4ccccc4)n4ccccc34)[nH]c2c1`, the growth was 108% (inactive). Next, `N#Cc1c(-c2ccco2)nc2c(c(-c3ccccc3)nn2-c2ccccc2)c1-c1ccc(O)cc1`: 22.9% (inactive); `CC[C@H](CC[C@@H](C)[C@H]1CC[C@H]2[C@@H]3CC[C@@H]4CC(=O)/C(=C\c5ccncc5)C[C@]4(C)[C@H]3CC[C@]12C)C(C)C`: 83.1% (inactive). As for `Cc1ccc(NC(=O)/C=C/c2ccccc2)c(C(N)=O)c1`, the figure is -25.5% (active). As for `CS(=O)(=O)c1ccc(C(=O)N/N=C/c2cccc3ccccc23)cc1`, the figure is 37.5% (inactive); as for `COc1ccc(C(=O)/C=C/c2cccc([N+](=O)[O-])c2)c(OC)c1`, -10.4% (active).

Regarding `COc1ccc(-c2cc3c(C)nc(N)nc3n(C3CCC(OCCO)CC3)c2=O)cn1` (stereo not given), the growth was 28.4% (inactive). As for `CCN(CC)CCNc1ccc([N+](=O)[O-])c2sc3cc(Cl)ccc3c(=O)c12`, the growth was 54.7% (inactive).

As for `Cc1ccc(C(=O)Nc2ccc(CN3CCN(C)CC3)c(C(F)(F)F)c2)cc1C#Cc1cnc(N)c2ccc(F)cc12`, the growth was -25.4% (active). Regarding `O=c1[nH]cnc2nc[nH]c12`, the growth is 117% (inactive). Turning to `C#CCN=C[C@]12CC[C@@H](C(=C)C)[C@@H]1[C@H]1CC[C@@H]3[C@@]4(C)CCC(=O)C(C)(C)[C@@H]4CC[C@@]3(C)[C@]1(C)CC2`, the growth was -14.3% (active). Turning to `CCn1c(-c2nonc2Nc2ccc(OC)cc2)nc2ccccc21`, the growth is 128% (inactive). Turning to `CCOC(=O)CCC[P+](c1ccccc1)(c1ccccc1)c1ccccc1`, the growth is 37.7% (inactive). Consider `O=c1c2cc(F)ccc2sc2c(NCCO)nc3ccccc3c12`, for which the growth is 91.9% (inactive). For the compound `OCCNC(=S)Nc1ccc(-c2nc(N3C[C@H]4CC[C@@H](C3)O4)c3cccn3n2)cc1`, the growth was 38.2% (inactive). With `FC(F)(F)Oc1ccc2c(c1)C[C@H]1C[C@@H](c3ccoc3)N2O1`, the growth is 104% (inactive). Next, `COc1ccc(/C=C2\Oc3cc(OCCCN4CCCC4)ccc3C2=O)cc1`: 94.7% (inactive).
